Screening data (PubChem)
An excerpt weighted towards active compounds, which were near 2.4% of everything screened.
miR122 inh: miR-122 inhibition in Huh7 cells; activation (reporter increase), % at 12.5 µM; actives 0.3% (n = 340,000); Huh7 miR-122 Renilla luciferase sensor, 48 h; neutral wells = 0, positive control = 100;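 active = mean replicate activation score at least 90 and every replicate individually at or above 90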;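 also: higher luciferase means less miR-122 activity so hits act as miR-122 inhibitors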
GSIS activator: primary screen for activators of insulin secretion dependent on glucose, INS-1E cells, GLuc reporter luminescence; INS-1E GLuc reporter insulin secretion, 2-3 h; activation, % at 16.6 µM; actives 0.61% (n = 370,000); AID 743287;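 active = lowest replicate activation of at least 40%, so every replicate reaches that level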;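 also: 0% = median of neutral control wells and 100% = median of IBMX positive control wells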
Dyrk1A ADPGlo: inhibitors of rat Dyrk1A kinase; Q63470; actives 0.43% (n = 310,000); AID 504441; inhibition, % at 12.5 µM; ADP-Glo luminescence, NFATc1 peptide;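 also: plate controls were vehicle with enzyme for no effect and no enzyme for full effect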
Wnt act: activators of Wnt/beta-catenin signaling | Wnt/beta-catenin reporter cell assay, activator, plate reader | activation, % at 9.35 µM | actives 1.2% (n = 300,000); in the data active = activation above about 30%, passing the limit was not always enough;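 also: 0% = neutral control wells and 100% = positive control wells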
NSD2 inh: blocks human histone methyltransferase NSD2; actives 0.54% (n = 310,000); inhibition, % at 12.5 µM; O96028; NSD2 peptide methylation, AlphaScreen, 120 min
Target sequence (O96028 whole entry, looked up): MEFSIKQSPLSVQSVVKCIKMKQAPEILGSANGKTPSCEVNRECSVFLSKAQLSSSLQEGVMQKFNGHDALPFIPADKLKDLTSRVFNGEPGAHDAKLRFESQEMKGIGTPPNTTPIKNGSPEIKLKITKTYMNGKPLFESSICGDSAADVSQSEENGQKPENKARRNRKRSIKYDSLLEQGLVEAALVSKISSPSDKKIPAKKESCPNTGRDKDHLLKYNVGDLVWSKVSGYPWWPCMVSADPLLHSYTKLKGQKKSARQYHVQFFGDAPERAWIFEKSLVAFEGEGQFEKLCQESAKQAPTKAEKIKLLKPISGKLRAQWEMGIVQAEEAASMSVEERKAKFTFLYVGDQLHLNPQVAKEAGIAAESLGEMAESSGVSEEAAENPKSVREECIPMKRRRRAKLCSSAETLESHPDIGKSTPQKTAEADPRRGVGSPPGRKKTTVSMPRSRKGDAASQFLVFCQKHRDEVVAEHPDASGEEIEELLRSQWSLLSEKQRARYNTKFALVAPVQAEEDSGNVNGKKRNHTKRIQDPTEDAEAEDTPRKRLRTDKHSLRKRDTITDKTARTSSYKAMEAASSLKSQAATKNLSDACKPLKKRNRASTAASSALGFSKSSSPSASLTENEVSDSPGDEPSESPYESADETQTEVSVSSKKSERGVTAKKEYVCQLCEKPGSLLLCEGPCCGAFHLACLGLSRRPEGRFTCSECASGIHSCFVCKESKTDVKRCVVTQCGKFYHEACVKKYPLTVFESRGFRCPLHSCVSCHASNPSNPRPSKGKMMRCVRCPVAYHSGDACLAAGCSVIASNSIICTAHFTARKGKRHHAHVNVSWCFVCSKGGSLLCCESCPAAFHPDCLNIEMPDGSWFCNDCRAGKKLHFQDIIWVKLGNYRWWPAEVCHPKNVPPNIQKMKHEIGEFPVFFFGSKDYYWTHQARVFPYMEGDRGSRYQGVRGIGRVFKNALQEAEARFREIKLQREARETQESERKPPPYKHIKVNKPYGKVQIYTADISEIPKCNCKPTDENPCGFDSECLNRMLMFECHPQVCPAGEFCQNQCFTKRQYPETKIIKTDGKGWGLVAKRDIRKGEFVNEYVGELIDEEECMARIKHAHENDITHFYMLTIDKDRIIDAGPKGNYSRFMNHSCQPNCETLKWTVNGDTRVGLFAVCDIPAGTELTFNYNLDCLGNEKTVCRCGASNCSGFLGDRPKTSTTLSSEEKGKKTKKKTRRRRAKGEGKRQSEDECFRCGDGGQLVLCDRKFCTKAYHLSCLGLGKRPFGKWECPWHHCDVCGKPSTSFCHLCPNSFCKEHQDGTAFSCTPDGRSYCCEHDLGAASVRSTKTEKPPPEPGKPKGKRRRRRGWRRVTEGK
MITF act: increases MITF-driven TRPM1 promoter luciferase signal; SK-MEL-5 TRPM1-promoter luciferase, 24 h; % of positive control, neutral wells = 0; activation, % at 12.5 µM; actives 0.75% (n = 300,000);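 active = mean activation of at least 80% with every replicate also reaching 80%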;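 also: 0% = neutral control wells and 100% = parthenolide positive control wells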
* hit, by the source's call; . = no result given; [ ] = another dose, or the depositor's remark. Rule as the data show it, unless noted: active = inhibition above about 50%; inactive = the rest.

SMILES | miR122 inh | GSIS activator | Dyrk1A ADPGlo | Wnt act | NSD2 inh | MITF act
CCOC(=O)CSc1nc2cc(OC)ccc2cc1C#N | 9 | . | 30 | 67* | 4 | 111*
COCCNC(=O)c1ccc2c(Cl)c3c(nc2c1)CCC3 | -18 | . | 6 | 36* | -4 | 100*
O=[N+]([O-])c1ccc2oc(-c3ccccc3)nc2c1 | . | -16 | 2 | -2 | -6 | 50
CC(=O)N(C)C[C@H]1Oc2ncc(C#Cc3ccccn3)cc2C(=O)N([C@@H](C)CO)C[C@@H]1C | 5[16.7 µM] | 19 | . | . | . | .
CCSc1nnc(-c2cccs2)o1 | -2 | . | 4 | 5 | . | 43
C(=N\Nc1nc2ccccc2[nH]1)/c1ccc2c(c1)OCO2 | . | -6 | 17 | -2 | 0 | 116*
Cc1ccccc1Nc1nc(N)nc(COC(=O)c2ccco2)n1 | -5 | 15 | 0 | -3 | -2 | 50
Clc1ccccc1OCc1nc(-c2ccc(Br)o2)no1 | 7 | 2 | 2 | 16 | . | .
CN1C(=O)c2cc(NC(=O)c3cccc(F)c3)ccc2OC[C@H]2O[C@@H](CC(=O)NCC3CC3)CC[C@H]21 | . | 11 | . | . | . | .
OC(CNCCc1ccc(C(F)(F)F)cc1)COC(c1ccccc1)c1ccccc1 (stereo not drawn) | . | 365* | 5 | -2 | 1 | -3
CCCc1cc(C(=O)Nc2nnc(C)s2)cs1 | -3 | 5 | 1 | 29 | -3 | 85*
CCOC(=O)C1=C(C)N=c2s/c(=C\c3ccncc3)c(=O)n2C1c1ccc2c(c1)OCO2 (stereo not drawn) | -7 | . | 9 | . | 2 | -4
CC(OC(=O)c1ccc(S(C)(=O)=O)c([N+](=O)[O-])c1)C(=O)NC1C2CC3CC(C2)CC1C3 (stereo not drawn) | -3 | 143* | . | -2 | . | .
CC(C)(C)c1ccc(S(=O)(=O)Nc2ccc(C(O)(C(F)(F)F)C(F)(F)F)cc2)cc1 | 103* | . | . | -1 | . | .
COc1ccc(-c2cc(C(=O)Nc3cccnc3)no2)cc1OC | -4 | 40 | 3 | 29 | 21 | 87*
CO[C@H]1CN(C)C(=O)c2ccc(NC(C)=O)cc2OC[C@H](C)N(C(=O)C2CCC2)C[C@@H]1C | . | -6 | . | . | . | .
Nc1nnc(SCc2ccc([N+](=O)[O-])cc2)s1 | . | -5 | -4 | 0 | -2 | 4
CCOc1cc(NC(=O)c2ccco2)c(OCC)cc1NC(=O)c1cc(OC)c(OC)c(OC)c1 | -21 | 45* | -1 | 4 | 1 | -42
CCCN1CCN(C(=O)c2cc(COc3ccc(F)c(F)c3)on2)CC1 | -4 | -4 | 3 | 8 | -4 | 12
Cc1ccc(NC(=O)C2=C(c3ccccc3)S(=O)(=O)CCS2(=O)=O)cc1 | . | 155* | 5 | 27 | 7 | -94
CCC(=O)N1[C@H](CO)[C@H](c2ccc(-c3ccccc3OC)cc2)[C@@H]1CNC(C)=O | . | 2 | . | . | . | .
O=C1CCCCCN1Cc1nnc(SCc2nc3ccccc3s2)n1-c1ccccn1 | 13 | . | 3 | 57* | -1 | .
CN1C(=O)c2cc(NC(=O)c3ccccc3Cl)ccc2OC[C@@H]2O[C@H](CC(=O)NCC(F)(F)F)CC[C@@H]21 | . | 3 | . | . | . | .
CC(=O)Nc1nc(-c2ccc3ccccc3c2)cs1 | . | 8 | 3 | 48* | 2 | 94*
C=CCn1c(C)cc(C(=O)COC(=O)c2cncc(Br)c2)c1C | -2 | 15 | 0 | -3 | 3 | 93*
SMILES | miR122 inh | GSIS activator | Dyrk1A ADPGlo | Wnt act | NSD2 inh | MITF act
[O-][n+]1c(/C=C/c2ccccc2)ccc2ccccc21 | 8 | 4 | -1 | 37* | 1 | 21
C[C@H](CO)N1C[C@H](C)[C@H](CN(C)S(=O)(=O)c2ccc(F)cc2)Oc2ncc(C#Cc3cccc(F)c3)cc2C1=O | -12[16.7 µM] | -14 | . | . | . | .
Brc1ccc(-c2cn3nc4c(nc3n2)CCCC4)cc1 | 8 | . | -1 | . | 3 | -37
CC(=O)N1CC(=O)N2[C@H](CO)[C@@H](c3ccc(-c4cccc(C(=O)N(C)C)c4)cc3)[C@H]2C1 | . | 9 | . | . | . | .
CCCOc1ccc(/C=N/Nc2cccc([N+](=O)[O-])c2)c(O)c1 | -21 | 18 | -5 | . | 0 | 84*
CN(C)CCCNC(=O)c1cc2sc3ccccc3c2s1 | . | 0 | 18 | 24 | 2 | 18
COc1ccccc1NC(=O)Nc1ccc2c(c1)nnn2C | 5 | . | -4 | . | 5 | 64
O=C(NC1=NCCS1)c1cccc(Br)c1 | -4 | 14 | 5 | 42* | -1 | .
COc1ccc2c3c(n(C)c2c1)[C@@H](CO)N(C(=O)c1ccccc1)CC31CN(CC2CC2)C1 | . | -3 | . | . | . | .
